Reference: the supplement of paper PMC10849652
About 8,800 targets were measured; listed, in parts, are those with a hit and a random draw of the rest. About 0.5% of all pairs of compound and target were hits.

Tests used:
Assay in all cases: log2 fold change, soluble protein after heating vs DMSO (PISA); higher = thermal stabilisation; K562 lysate, 10 uM; active = over 0.2 and 3.5 SD of the protein, either way, in both replicates (recomputed)
[1] = compound: CN1CC[C@H](c2c(O)cc(O)c3c(=O)cc(-c4ccccc4Cl)oc23)[C@H](O)C1 [alvocidib]
Outline: (§1)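 Log-two fold change in thermal stability relative to solvent controls is reported from duplicates. For each sample, crude K562 extract from dounce-homogenised pellets in PBS pH 7.4 with 1 mM MgCl2, at 1 mg/mL protein, was treated with 10 μM compound for 30 min. Aliquots heated for 3 min across 48°C-58°C were pooled, brought to 0.5% NP-40 at 4°C and cleared at 21,000xg for 90 min. The supernatant was quantified by TMTpro 16plex LC-MS/MS with channel sums equalised.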

[2] = compound: CN1CCc2c(c3ccccc3n2Cc2ccc(C(=O)NO)cc2)C1 [Tubastatin A]
Outline: as §1

[3] = compound: CNC(=O)C1=CC=CC=C1NC2=NC(=NC=C2Cl)NC3=C(C=C(C=C3)N4CCOCC4)OC
Outline: as §1

[4] = compound: CNC(=O)c1ccc(Nc2ncc(C(F)(F)F)c(NCc3nccnc3N(C)S(C)(=O)=O)n2)cc1 [defactinib]
Outline: as §1

[5] = compound: CNc1nc(-c2ccc3c(N)n[nH]c3c2)cc(N2C[C@@H](C(=O)NC3CCCCC3)CC[C@H]2C)n1
Outline: as §1

[6] = compound: COC(=O)N[C@@H](C)CNc1nccc(-c2cn(C(C)C)nc2-c2cc(Cl)cc(NS(C)(=O)=O)c2F)n1 [encorafenib]
Outline: as §1

[7] = compound: COC(=O)[C@H](CCSC)NC(=O)C1=C(C=C(C=C1)NC[C@H](CS)N)C2=CC=CC=C2
Outline: as §1

[8] = compound: COc1cc(Nc2ncc3c(n2)-c2ccc(Cl)cc2C(c2c(F)cccc2OC)=NC3)ccc1C(=O)O [alisertib]
Outline: as §1

[9] = compound: COc1cc2nc(-c3cc(F)ccc3O)nc(N[C@@H]3CNC[C@H]3C(C)(C)O)c2cc1OC
Outline: as §1

[10] = compound: COc1cc2ncnc(Nc3ccc(F)c(Cl)c3)c2cc1OCCCN1CCOCC1 [gefitinib]
Outline: as §1

[11] = compound: CS(=O)(=O)CCNCc1ccc(-c2ccc3ncnc(Nc4ccc(OCc5cccc(F)c5)c(Cl)c4)c3c2)o1 [lapatinib]
Outline: as §1

[12] = compound: CS(=O)(=O)N1CCN(Cc2cc3nc(-c4cccc5[nH]ncc45)nc(N4CCOCC4)c3s2)CC1 [pictilisib]
Outline: as §1

[13] = compound: C[C@@H](Oc1cc(-c2cnn(C3CCNCC3)c2)cnc1N)c1c(Cl)ccc(F)c1Cl [crizotinib]
Outline: as §1

[14] = compound: C[C@H](C1=CC=C(C=C1)C(=O)NC2=C3C=CNC3=NC=C2)N
Outline: as §1

[15] = compound: C[C@H](Nc1ncnc2nc[nH]c12)c1cc2cccc(Cl)c2c(=O)n1-c1ccccc1 [duvelisib]
Outline: as §1

[16] = compound: Cc1cc(Nc2cc(CN3CCOCC3)c3nc(C)c(Cc4ccc(Cl)cc4F)n3n2)n[nH]1 [gandotinib]
Outline: as §1

[17] = compound: Cc1cc(Nc2cc(N3CCN(C)CC3)nc(Sc3ccc(NC(=O)C4CC4)cc3)n2)n[nH]1 [tozasertib]
Outline: as §1

[18] = compound: Cc1ccc(-n2nc(C(C)(C)C)cc2NC(=O)Nc2ccc(OCCN3CCOCC3)c3ccccc23)cc1 [doramapimod]
Outline: as §1

[19] = compound: Cc1ccc(NC(=O)c2ccc(CN3CC[C@H](N(C)C)C3)c(C(F)(F)F)c2)cc1Nc1nccc(-c2cncnc2)n1 [bafetinib]
Outline: as §1

[20] = compound: Cc1cccc(CC(=O)N2CCc3c2ccc(-c2cn(C)c4ncnc(N)c24)c3F)n1
Outline: as §1

Measured: log2 fold change

GNE isoform 2 (UniProt Q9Y223)
Chain of UniProt Q9Y223 (Q9Y223 whole entry, looked up): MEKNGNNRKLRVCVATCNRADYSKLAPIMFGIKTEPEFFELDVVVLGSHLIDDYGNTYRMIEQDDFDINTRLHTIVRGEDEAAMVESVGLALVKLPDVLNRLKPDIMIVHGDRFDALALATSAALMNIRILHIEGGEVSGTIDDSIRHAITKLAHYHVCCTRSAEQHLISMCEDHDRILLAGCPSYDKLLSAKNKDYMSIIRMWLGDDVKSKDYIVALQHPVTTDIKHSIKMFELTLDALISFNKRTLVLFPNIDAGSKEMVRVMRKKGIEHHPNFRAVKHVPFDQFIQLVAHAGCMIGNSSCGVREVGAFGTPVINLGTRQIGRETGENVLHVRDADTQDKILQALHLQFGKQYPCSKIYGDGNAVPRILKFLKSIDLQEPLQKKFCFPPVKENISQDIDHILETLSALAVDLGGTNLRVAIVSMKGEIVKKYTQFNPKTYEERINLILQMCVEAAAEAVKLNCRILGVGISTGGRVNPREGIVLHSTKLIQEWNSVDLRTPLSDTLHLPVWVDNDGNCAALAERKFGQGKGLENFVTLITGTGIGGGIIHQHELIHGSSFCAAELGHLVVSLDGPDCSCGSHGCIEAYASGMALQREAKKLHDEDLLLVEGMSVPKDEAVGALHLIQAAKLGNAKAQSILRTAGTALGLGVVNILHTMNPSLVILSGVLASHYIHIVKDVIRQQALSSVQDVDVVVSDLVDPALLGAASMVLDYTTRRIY
inactive: [1] 0.028 | [2] -0.12 | [3] 0.016 | [4] -0.011 | [5] -0.024 | [6] -0.008 | [7] 0.176 | [8] 0.041 | [9] 0.026 | [10] -0.014 | [11] 0.012 | [12] -0.005 | [13] -0.053 | [14] -0.01 | [15] -0.011 | [16] -0.127 | [17] -0.008 | [18] 0.021 | [19] -0.031 | [20] 0.034

GMDS (UniProt O60547)
Chain of UniProt O60547 (O60547 whole entry, looked up): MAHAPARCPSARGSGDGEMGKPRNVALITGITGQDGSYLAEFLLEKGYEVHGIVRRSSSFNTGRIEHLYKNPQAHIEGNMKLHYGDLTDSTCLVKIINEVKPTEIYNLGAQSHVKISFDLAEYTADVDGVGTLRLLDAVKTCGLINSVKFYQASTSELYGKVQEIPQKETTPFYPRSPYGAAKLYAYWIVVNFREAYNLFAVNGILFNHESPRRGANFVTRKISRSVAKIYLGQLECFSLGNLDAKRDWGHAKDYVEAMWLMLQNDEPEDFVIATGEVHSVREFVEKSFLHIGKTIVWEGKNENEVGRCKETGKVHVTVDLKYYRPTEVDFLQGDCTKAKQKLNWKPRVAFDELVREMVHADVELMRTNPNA
inactive: [1] 0.036 | [2] -0.057 | [3] -0.017 | [4] 0.042 | [5] 0.003 | [6] -0.059 | [7] 0.123 | [8] 0.016 | [9] 0.023 | [10] -0.012 | [11] -0.019 | [12] -0.035 | [13] -0.01 | [14] 0.004 | [15] 0.012 | [16] -0.013 | [17] -0.016 | [18] 0.018 | [19] 0.001 | [20] -0.021

IRF2BPL (UniProt Q9H1B7)
inactive: [1] -0.076 | [2] -0.047 | [3] 0.01 | [4] -0.007 | [5] 0.048 | [6] -0.017 | [7] -0.06 | [8] -0.031 | [9] -0.013 | [10] -0.05 | [11] 0.017 | [12] 0.024 | [13] -0.006 | [14] -0.216 | [15] 0.006 | [16] 0.07 | [17] -0.005 | [18] -0.004 | [19] -0.015 | [20] 0.075

HELQ (UniProt Q8TDG4)
Chain of UniProt Q8TDG4 (Q8TDG4 whole entry, looked up): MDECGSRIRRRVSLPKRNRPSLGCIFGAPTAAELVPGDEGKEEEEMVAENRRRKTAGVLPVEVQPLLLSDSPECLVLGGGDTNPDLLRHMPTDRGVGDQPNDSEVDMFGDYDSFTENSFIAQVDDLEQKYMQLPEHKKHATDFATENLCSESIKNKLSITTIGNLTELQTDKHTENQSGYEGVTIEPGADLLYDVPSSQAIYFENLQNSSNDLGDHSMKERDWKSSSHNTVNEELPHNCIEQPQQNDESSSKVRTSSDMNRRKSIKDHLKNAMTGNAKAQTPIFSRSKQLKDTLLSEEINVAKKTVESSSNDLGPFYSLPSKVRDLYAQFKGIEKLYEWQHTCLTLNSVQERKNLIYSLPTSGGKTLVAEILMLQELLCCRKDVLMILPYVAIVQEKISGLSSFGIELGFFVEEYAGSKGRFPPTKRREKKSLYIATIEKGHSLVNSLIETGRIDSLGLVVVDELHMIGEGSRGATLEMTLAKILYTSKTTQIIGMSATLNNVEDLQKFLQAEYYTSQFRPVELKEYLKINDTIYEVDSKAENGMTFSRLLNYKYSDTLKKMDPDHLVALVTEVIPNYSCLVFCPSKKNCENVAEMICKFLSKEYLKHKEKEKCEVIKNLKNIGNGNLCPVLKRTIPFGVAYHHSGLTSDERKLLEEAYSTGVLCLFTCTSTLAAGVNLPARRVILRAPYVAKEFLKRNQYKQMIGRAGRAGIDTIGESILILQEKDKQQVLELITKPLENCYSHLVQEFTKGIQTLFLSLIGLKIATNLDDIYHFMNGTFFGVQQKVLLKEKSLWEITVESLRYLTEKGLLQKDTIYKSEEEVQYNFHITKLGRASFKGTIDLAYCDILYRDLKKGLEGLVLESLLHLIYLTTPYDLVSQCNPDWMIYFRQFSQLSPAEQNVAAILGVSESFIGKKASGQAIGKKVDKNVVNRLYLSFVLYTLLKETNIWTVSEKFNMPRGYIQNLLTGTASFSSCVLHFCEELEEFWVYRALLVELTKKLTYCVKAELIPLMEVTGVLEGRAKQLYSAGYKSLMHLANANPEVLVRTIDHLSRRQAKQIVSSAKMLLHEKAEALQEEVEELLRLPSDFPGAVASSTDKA
inactive: [1] 0.059 | [2] -0.016 | [3] 0.045 | [4] 0.037 | [5] 0.054 | [6] 0.046 | [7] 0.09 | [8] 0.132 | [9] -0.041 | [10] -0.177 | [11] 0.002 | [12] -0.009 | [13] -0.011 | [14] -0.014 | [15] 0.025 | [16] 0.012 | [17] -0.01 | [18] 0.042 | [19] -0.109 | [20] -0.033

HK2 (UniProt P52789)
inactive: [1] 0.006 | [2] -0.17 | [3] 0.024 | [4] 0.017 | [5] -0.006 | [6] 0 | [7] 0.165 | [8] 0.023 | [9] -0.031 | [10] -0.016 | [11] -0.003 | [12] -0.017 | [13] -0.069 | [14] 0.043 | [15] 0.007 | [16] -0.056 | [17] 0.007 | [18] 0.05 | [19] -0.076 | [20] 0.004

GLB1 (UniProt P16278)
active: [7] 0.327
inactive: [1] -0.042 | [2] -0.032 | [3] 0.005 | [4] 0.006 | [5] 0.055 | [6] -0.036 | [8] 0.022 | [9] 0.007 | [10] -0.015 | [11] -0.02 | [12] 0.001 | [13] -0.003 | [14] -0.017 | [15] 0.004 | [16] 0.012 | [17] -0.084 | [18] 0.016 | [19] -0.03 | [20] 0.008

HERC2 (UniProt O95714)
inactive: [1] -0.075 | [3] -0.109 | [4] -0.085 | [5] -0.077 | [6] 0.027 | [7] 0.111 | [8] -0.007 | [9] 0.005 | [10] 0.004 | [11] -0.001 | [12] -0.007 | [13] -0.055 | [14] -0.041 | [15] 0.023 | [16] -0.007 | [17] 0.022 | [18] 0.058 | [19] -0.15 | [20] 0.153
active: [2] -0.316

HNRNPD isoform 2 (UniProt Q14103)
inactive: [1] 0.142 | [2] 0.108 | [3] 0.001 | [4] -0.043 | [5] 0.065 | [6] -0.032 | [7] -0.008 | [8] 0.018 | [9] -0.008 | [10] 0 | [11] 0.047 | [12] 0.043 | [13] 0.034 | [15] 0.015 | [16] -0.085 | [17] 0.004 | [18] -0.023 | [19] 0.095 | [20] -0.108
active: [14] 0.559

GTF2H1 (UniProt P32780)
inactive: [1] -0.053 | [2] -0.023 | [3] 0.05 | [4] 0.041 | [5] 0.031 | [6] -0.004 | [7] -0.059 | [8] 0.065 | [9] -0.021 | [10] -0.015 | [11] -0.03 | [12] -0.017 | [13] -0.028 | [14] 0.032 | [15] 0.023 | [16] 0.035 | [17] -0.019 | [18] -0.001 | [19] -0.03 | [20] -0.021

HNRNPM (UniProt P52272)
Chain of UniProt P52272 (P52272 whole entry, looked up): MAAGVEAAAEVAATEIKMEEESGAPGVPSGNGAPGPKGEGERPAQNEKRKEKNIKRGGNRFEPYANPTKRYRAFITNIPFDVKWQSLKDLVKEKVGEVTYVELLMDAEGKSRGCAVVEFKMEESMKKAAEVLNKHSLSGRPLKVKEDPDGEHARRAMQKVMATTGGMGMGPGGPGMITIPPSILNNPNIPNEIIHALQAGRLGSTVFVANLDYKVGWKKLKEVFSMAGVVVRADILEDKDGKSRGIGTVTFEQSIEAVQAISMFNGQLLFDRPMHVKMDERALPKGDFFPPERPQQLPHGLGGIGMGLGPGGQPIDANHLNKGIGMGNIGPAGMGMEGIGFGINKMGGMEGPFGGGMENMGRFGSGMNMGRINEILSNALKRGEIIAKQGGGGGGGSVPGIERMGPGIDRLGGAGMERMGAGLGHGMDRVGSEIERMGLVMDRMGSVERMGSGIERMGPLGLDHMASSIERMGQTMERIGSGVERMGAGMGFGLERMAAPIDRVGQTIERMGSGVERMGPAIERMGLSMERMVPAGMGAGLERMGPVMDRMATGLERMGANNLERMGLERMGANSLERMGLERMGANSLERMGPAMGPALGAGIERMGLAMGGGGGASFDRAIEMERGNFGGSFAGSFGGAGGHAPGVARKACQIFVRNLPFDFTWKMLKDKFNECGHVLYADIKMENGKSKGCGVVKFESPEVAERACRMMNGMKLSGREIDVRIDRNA
inactive: [1] -0.01 | [2] -0.096 | [3] 0.022 | [4] 0.045 | [5] -0.067 | [6] 0.166 | [7] -0.035 | [8] 0.069 | [9] 0.037 | [10] 0.012 | [11] -0.001 | [12] 0.063 | [13] 0.025 | [14] -0.011 | [15] -0.022 | [16] 0.02 | [17] -0.019 | [18] -0.113 | [19] -0.029 | [20] 0.053

HDAC3 (UniProt O15379)
inactive: [1] 0.005 | [2] -0.039 | [3] 0.013 | [4] -0.023 | [5] 0.069 | [6] 0.008 | [7] -0.057 | [8] 0.02 | [9] -0.015 | [10] 0.014 | [11] 0.02 | [12] 0.008 | [13] 0.015 | [14] 0.076 | [15] -0.067 | [16] -0.015 | [17] 0.054 | [18] -0.024 | [19] -0.005 | [20] -0.045

GSTM2 (UniProt P28161)
Chain of UniProt P28161 (P28161 whole entry, looked up): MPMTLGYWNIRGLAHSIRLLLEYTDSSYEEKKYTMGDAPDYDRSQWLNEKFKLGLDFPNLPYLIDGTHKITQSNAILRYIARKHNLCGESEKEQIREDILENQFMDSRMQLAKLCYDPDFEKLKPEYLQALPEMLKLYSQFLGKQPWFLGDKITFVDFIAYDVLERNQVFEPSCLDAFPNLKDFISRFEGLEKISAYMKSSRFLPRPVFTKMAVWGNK
inactive: [1] 0.079 | [2] 0.045 | [3] 0.009 | [4] 0.036 | [5] -0.016 | [6] -0.024 | [7] 0.068 | [8] 0.01 | [9] -0.015 | [10] 0.034 | [11] -0.024 | [12] -0.011 | [14] 0.121 | [15] -0.067 | [16] -0.042 | [17] 0.02 | [19] -0.011 | [20] -0.079

HADH isoform 2 (UniProt Q16836)
inactive: [1] 0.048 | [2] 0.003 | [3] -0.024 | [4] 0.061 | [5] 0.09 | [6] -0.048 | [7] 0.03 | [8] 0.021 | [9] -0.002 | [10] 0.042 | [11] -0.011 | [12] 0.04 | [13] 0.031 | [14] 0.057 | [15] -0.044 | [16] -0.05 | [17] 0.053 | [18] -0.055 | [19] 0.045 | [20] -0.055

INTS5 (UniProt Q6P9B9)
Chain of UniProt Q6P9B9 (Q6P9B9 whole entry, looked up): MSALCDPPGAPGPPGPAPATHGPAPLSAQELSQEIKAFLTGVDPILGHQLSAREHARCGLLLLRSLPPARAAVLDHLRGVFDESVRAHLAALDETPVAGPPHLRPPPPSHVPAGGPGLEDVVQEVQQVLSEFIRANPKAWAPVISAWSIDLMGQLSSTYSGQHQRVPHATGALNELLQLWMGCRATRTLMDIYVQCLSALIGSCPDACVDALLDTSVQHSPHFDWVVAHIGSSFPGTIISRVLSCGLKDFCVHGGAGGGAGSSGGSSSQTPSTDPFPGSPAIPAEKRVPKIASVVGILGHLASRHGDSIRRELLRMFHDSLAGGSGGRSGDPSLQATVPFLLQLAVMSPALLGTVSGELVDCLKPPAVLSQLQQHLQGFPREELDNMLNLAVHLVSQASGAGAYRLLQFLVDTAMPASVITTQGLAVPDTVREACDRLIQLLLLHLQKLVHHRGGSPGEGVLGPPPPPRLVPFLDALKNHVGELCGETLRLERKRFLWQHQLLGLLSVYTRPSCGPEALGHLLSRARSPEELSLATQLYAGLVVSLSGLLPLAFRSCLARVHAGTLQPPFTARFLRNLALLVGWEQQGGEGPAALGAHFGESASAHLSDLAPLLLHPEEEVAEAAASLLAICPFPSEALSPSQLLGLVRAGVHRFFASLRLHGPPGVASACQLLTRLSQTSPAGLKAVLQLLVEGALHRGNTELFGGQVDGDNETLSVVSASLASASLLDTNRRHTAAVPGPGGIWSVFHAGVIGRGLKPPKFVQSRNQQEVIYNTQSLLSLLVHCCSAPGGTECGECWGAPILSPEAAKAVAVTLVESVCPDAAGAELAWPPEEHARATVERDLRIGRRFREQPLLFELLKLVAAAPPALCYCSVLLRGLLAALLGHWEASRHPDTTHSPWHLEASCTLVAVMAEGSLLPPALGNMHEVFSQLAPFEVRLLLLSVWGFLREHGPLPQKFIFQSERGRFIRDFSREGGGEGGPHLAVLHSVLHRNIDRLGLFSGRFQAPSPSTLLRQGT
inactive: [1] 0.038 | [2] -0.055 | [3] 0.027 | [4] 0.017 | [5] -0.047 | [6] 0.02 | [7] -0.259 | [8] 0.028 | [9] 0.013 | [10] 0.045 | [11] -0.688 | [12] 0.018 | [13] -0.082 | [14] 0.048 | [15] -0.022 | [16] -0.235 | [17] 0.009 | [18] -0.002 | [19] -0.092 | [20] 0.054

IRAK1 (UniProt P51617)
Chain of UniProt P51617 (P51617 whole entry, looked up): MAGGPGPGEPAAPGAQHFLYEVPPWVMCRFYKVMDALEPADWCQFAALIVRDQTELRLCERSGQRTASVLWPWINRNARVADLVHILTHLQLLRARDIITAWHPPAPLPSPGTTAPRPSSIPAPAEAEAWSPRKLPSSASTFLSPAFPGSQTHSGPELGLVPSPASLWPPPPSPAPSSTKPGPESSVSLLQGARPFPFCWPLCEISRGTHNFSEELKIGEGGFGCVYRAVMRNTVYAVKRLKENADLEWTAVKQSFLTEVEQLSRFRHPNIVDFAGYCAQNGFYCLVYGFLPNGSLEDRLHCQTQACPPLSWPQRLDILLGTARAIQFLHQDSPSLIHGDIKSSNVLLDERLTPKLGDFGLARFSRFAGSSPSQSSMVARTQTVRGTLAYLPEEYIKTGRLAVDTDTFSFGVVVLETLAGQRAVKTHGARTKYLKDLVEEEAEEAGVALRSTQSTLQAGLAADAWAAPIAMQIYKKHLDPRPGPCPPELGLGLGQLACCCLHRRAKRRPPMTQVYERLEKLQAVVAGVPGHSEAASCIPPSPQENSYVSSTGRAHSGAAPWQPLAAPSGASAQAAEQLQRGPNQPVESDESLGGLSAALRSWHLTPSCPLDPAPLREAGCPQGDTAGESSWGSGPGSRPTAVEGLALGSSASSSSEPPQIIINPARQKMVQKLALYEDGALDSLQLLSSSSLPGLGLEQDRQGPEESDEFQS
active: [6] 0.812 | [13] 0.799
inactive: [1] -0.104 | [2] -0.038 | [3] 0.314 | [4] 0.086 | [5] 0.121 | [7] 0.062 | [8] -0.01 | [9] 0.096 | [10] 0.022 | [11] 0.023 | [12] -0.008 | [14] -0.111 | [15] -0.169 | [16] 0.26 | [17] -0.116 | [18] 0.172 | [19] -0.036 | [20] 0.168
